MEX-5 binding: C. elegans MEX-5 TCR-2 RNA binding activity. activity score (negative = inhibition of binding), % at 10 µM. MEX-5/FITC-TCR2 RNA binding, fluorescence polarization; stronger effect = lower value. 300,000 compounds, 0.38% hits. AID 1832. Q9XUB2;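 active = inhibition past about -25% in most replicates, and total fluorescence under double the plate's negative control median, limit read from the data; inconclusive = replicates evenly split on the limit, or fluorescence at least double controls; inactive = too little inhibition in most replicates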;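 note: 0% = DMSO and -100% = 5 µM competing unlabeled TCR2 RNA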
Target sequence (Q9XUB2 whole entry, looked up): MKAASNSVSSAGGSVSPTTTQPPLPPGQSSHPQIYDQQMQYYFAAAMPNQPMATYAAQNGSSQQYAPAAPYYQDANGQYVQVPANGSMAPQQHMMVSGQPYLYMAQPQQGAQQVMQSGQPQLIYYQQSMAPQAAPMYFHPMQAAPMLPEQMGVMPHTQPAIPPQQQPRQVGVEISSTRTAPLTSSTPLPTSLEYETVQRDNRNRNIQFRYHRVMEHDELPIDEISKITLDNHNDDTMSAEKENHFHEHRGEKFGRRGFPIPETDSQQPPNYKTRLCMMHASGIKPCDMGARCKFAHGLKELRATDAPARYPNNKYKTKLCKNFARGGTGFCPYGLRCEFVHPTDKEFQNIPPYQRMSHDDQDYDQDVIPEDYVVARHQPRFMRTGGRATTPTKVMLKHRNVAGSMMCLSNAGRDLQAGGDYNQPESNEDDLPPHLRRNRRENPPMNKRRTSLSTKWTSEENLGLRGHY
GLD-1 RNA inh: GLD-1-TGE RNA interaction inhibition (C. elegans). inhibition, % at 5.96 µM. Q17339. purified GLD-1 + fluorescein TGE RNA, fluorescence polarization. 320,000 compounds, 0.44% hits. AID 2280;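 active = percent inhibition above a per-plate cutoff, the plate mean of test compounds plus 3 SD, cut at about 30% in these data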;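 note: 0% = DMSO wells with GLD-1 and probe and 100% = wells lacking GLD-1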
E coli Lon inh: E. coli protease La inhibition; P0A9M0; purified E. coli Lon protease, fluorescence polarization; inhibition, % at 7.94 µM; 360,000 compounds, 0.42% hits; AID 602123; in the data active = inhibition above about 13%, passing the limit was not always enough;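 note: 0% = enzyme with probe and DMSO and 100% = no enzyme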
EBV gp42 inh: blocks Epstein-Barr virus glycoprotein 42 binding | Q1HVG2 | Fluorescence polarization binding assay, mP read-out | inhibition, % (tested at 21.74 µM) | 220,000 compounds, 0.42% hits; in the data active = inhibition above about 50%
Bcl-xL primary: inhibitors of human Bcl-xL. Q07817. GST-Bcl-xL / FITC-Bim BH3 peptide fluorescence polarization. inhibition, % at 10.9 µM. 320,000 compounds, 0.7% hits;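 active = inhibition above the mean of all tested compounds plus 3 SD, cutoff set per campaign, cut at about 30% in these data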;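 note: 0% = DMSO wells and 100% = unlabeled Bim-BH3 peptide competitor; inhibitors lower millipolarization by displacing the labeled peptide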
MCL1 BIM primary: inhibitors of human MCL1 binding to BIM-BH3 peptide. inhibition, % at 10.9 µM. 320,000 compounds, 0.68% hits. Q07820. GST-MCL1 / FITC-Bim-BH3 fluorescence polarization. AID 2057;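 active = inhibition above the mean inhibition of all tested compounds plus 3 SD, set per campaign, cut at about 40% in these data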;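 note: 0% = DMSO wells and 100% = unlabeled Bim-BH3 peptide control; higher means more loss of mP so more displacement of Bim peptide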
BCLXL inh confirm: counter-screen for MCL1 inhibitors: confirmation of human Bcl-xL inhibitors | shares compounds with MCL1 BIM primary | GST-Bcl-xL / FITC-Bim BH3 peptide FP binding | inhibition, % at 10.9 µM | 1,700 compounds, 54% hits | AID 2166;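 active = inhibition above a cutoff equal to the mean inhibition of all tested compounds plus 3 SD, cut at about 30% in these data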;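 note: 0% = DMSO wells and 100% = unlabeled Bim BH3 control peptide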
MCL1 inh confirm: confirmation of human MCL1 and BIM-BH3 interaction inhibitors; shares compounds with MCL1 BIM primary; GST-MCL1 / FITC-Bim-BH3 fluorescence polarization; inhibition, % at 10.9 µM; 1,700 compounds, 61% hits; AID 2168;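 active = inhibition above the average of all tested compounds plus 3 SD, cut at about 40% in these data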;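 note: 0% = DMSO wells and 100% = unlabeled Bim-BH3 control peptide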
* hit, by the source's call. Most compounds without a hit are left out; they make up all but 1.5% or so of the library.

Screening Cc1cccc(N2C(=O)NC(=O)/C(=C\c3cc(C)n(-c4sc5c(c4C#N)CCCC5)c3C)C2=O)c1C returned MEX-5 binding 1.3, GLD-1 RNA inh -15.5, E coli Lon inh -30.2, EBV gp42 inh -37.2, Bcl-xL primary -2.9 and MCL1 BIM primary -12.5.
Screening O=c1[nH]c(=O)n(CCC2=CCCCC2)c(O)c1C=NCCCn1ccnc1 returned MEX-5 binding -2.9, GLD-1 RNA inh -8.0, E coli Lon inh 9.0, EBV gp42 inh -30.1, Bcl-xL primary -3.8 and MCL1 BIM primary -7.4.
`CCN(CC)S(=O)(=O)c1cccc(N=Nc2c(O)n(CC)c(=S)n(CC)c2=O)c1` gave MEX-5 binding -0.4, GLD-1 RNA inh -1.5, E coli Lon inh 2.7, EBV gp42 inh 1.6, Bcl-xL primary -0.3 and MCL1 BIM primary 8.3.
`CC(C)C[C@H]1C(=O)N2CCC[C@H]2[C@]2(O)O[C@](NC(=O)[C@@H]3C=C4c5cccc6[nH]cc(c56)C[C@H]4N(C)C3)(C(C)C)C(=O)N12` gave GLD-1 RNA inh 117.9*, E coli Lon inh 92.1, Bcl-xL primary 149.4*, MCL1 BIM primary active, BCLXL inh confirm 92.5* and MCL1 inh confirm 113.8*.
For Clc1cc(Cl)c(-c2cc(Cl)c(Cl)cc2Cl)cc1Cl the results were GLD-1 RNA inh -4.9, E coli Lon inh 0.9, Bcl-xL primary -1.9 and MCL1 BIM primary 4.6.
CN1CCc2nc3sc(C#N)c(N)c3c(-c3cccs3)c2C1 was read as MEX-5 binding -0.1, GLD-1 RNA inh 3.9, E coli Lon inh 0.7, EBV gp42 inh -12.2, Bcl-xL primary 20.4 and MCL1 BIM primary 22.4.
Cc1ccc(N2C(=O)NC(=O)/C(=C\c3cc(C)n(-c4ccc(C(=O)O)cc4)c3C)C2=O)cc1 was read as MEX-5 binding -35.1*, GLD-1 RNA inh -11.4, E coli Lon inh -26.1, Bcl-xL primary 2.0 and MCL1 BIM primary 4.5.
Screening Cc1[nH]c2ccccc2c1C(=O)C(=O)N1CC2CC(C1)c1cccc(=O)n1C2 (stereo not given) returned MEX-5 binding 0.5, GLD-1 RNA inh -0.6, E coli Lon inh -2.3, EBV gp42 inh -5.9, Bcl-xL primary 5.5 and MCL1 BIM primary 3.4.
Cn1cc(/C=C2\C(=O)NC(=O)N(c3ccccc3)C2=O)c2ccccc21 was read as MEX-5 binding -82.5*, GLD-1 RNA inh -9.7, E coli Lon inh -85.0, Bcl-xL primary 150.6*, MCL1 BIM primary 182.0*, BCLXL inh confirm 59.7* and MCL1 inh confirm 64.4*.
CCOC(=O)c1c(-n2c(C)cc(C=C3C(=O)NC(=O)NC3=O)c2C)sc2c1CCCC2 was read as MEX-5 binding -45.4*, GLD-1 RNA inh 1.6, E coli Lon inh -9.9, EBV gp42 inh -138.0, Bcl-xL primary -1.9 and MCL1 BIM primary -5.2.
Screening COc1ccc(/C=C/C(=O)c2c(O)n(CCC3=CCCCC3)c(=O)[nH]c2=O)cc1OC returned MEX-5 binding -47.2*, GLD-1 RNA inh -1.6, E coli Lon inh -13.2, EBV gp42 inh -82.7, Bcl-xL primary -1.6 and MCL1 BIM primary -2.3.
Screening CCN(CC)C(=O)N[C@H]1C[C@@H]2c3cccc4[nH]cc(c34)C[C@H]2N(C)C1 returned MEX-5 binding 0.6, GLD-1 RNA inh 19.3, E coli Lon inh 33.4, EBV gp42 inh -0.9, Bcl-xL primary 23.2 and MCL1 BIM primary 28.3.
Screening CC(=NCCC1=CCCCC1)c1c(O)n(C)c(=O)n(C)c1=O returned MEX-5 binding 0.7, GLD-1 RNA inh 6.6, E coli Lon inh -2.7, EBV gp42 inh 2.0, Bcl-xL primary 2.2 and MCL1 BIM primary 0.2.
For CC(C)CCN1CCN(Cc2c(F)cccc2Cl)CC1CCO (stereo not given) the results were MEX-5 binding 1.0, GLD-1 RNA inh -2.6, E coli Lon inh -0.2, EBV gp42 inh 1.2, Bcl-xL primary 7.4 and MCL1 BIM primary 7.7.
For COC(=O)Cn1cc(/C=C2\C(=O)NC(=O)N(c3ccccc3)C2=O)c2ccccc21 the results were MEX-5 binding -42.7*, GLD-1 RNA inh -7.2, E coli Lon inh -30.3, Bcl-xL primary 3.6, MCL1 BIM primary 135.0*, BCLXL inh confirm 72.5* and MCL1 inh confirm 93.6*.
Screening COc1ccc2c(c1)C13CCN4CC5=CCOC6CC(=O)N2C1C6C5CC43 (stereo not given) returned E coli Lon inh -0.2.

Screens deposited in PubChem by several laboratories.
